This is a sample that favours compounds with a hit; in the whole collection about 19% have one here.
TDP1 cell noCPT = qHTS for Inhibitors of human tyrosyl-DNA phosphodiesterase 1 (TDP1): qHTS in cells in absence of CPT; Potency, µM (titrated, usually from 46.2 µM), inactives show at the top dose activity change, negative = growth inhibition, usual class: inhibitors; AID 686978, 2013; hit rate 15% among 420,000; DT40 Tdp1-/- hTDP1 cells, no CPT, ATP luminescence, 48 h; further: potency means the concentration at half of the fitted maximal effect; nearly all actives have a fitted effect of over 55% in size
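Seeded 400 DT40-hTDP1 cells/well (vehicle DMSO, no 20 nM CPT); pinned compounds; ≥48 hr at 37 °C; CellTiter-Glo luminescence as viability measure.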
IL-1B inflam inh = inflammasome signaling inhibition, IL-1 beta readout; THP-1 LPS/ATP IL-1B secretion, AlphaLISA, 16 h; active compounds read low; activity change, % at 57.5 µM; hit rate 4.7% among 360,000; AID 743279; in the data active means activity change below about -50%; inconclusive means mostly about -30% to -49%
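THP-1 cells pretreated 1 hr with compounds (up to 57.5 uM final), then stimulated with LPS (250 ng/mL final) plus ATP (1.25 mM final); secreted IL-1B measured by AlphaLISA after 16 hr, decreased signal indicating inhibition.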
DT40 TDP1 CPT = DT40-hTDP1 cell growth loss with CPT | chicken DT40 Tdp1-/-;hTDP1 cells + 20 nM CPT, ATP luminescence, 48 h | Potency, µM (series often up to 46.2 µM), for the others: at the top dose activity change, negative = growth inhibition, usual class: inhibitors | hit rate 12% among 420,000 | AID 686979; further: potency means the concentration at half of the fitted maximal effect; nearly all actives have a fitted effect of over 55% in size
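Chicken DT40 Tdp1-/- cells complemented with human TDP1, 400 cells/well, exposed to compounds plus 20 nM camptothecin for at least 48 h at 37 C; viability read as ATP content by CellTiter-Glo luminescence.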
HT1080-NT tox = kills 2HG-producing HT-1080-NT fibrosarcoma cells; HT-1080-NT fibrosarcoma viability, CellTiter-Glo ATP luminescence, 48 h; Potency, µM (titrated, usually from 46.1 µM), inactives show at the top dose activity, negative = less viability, usual class: cytotoxic; hit rate 1.6% among 360,000;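 further: NT is the 2HG producing partner of a matched IDH1 knockdown line; potency means the concentration at half of the fitted maximal effect; 0% = DMSO-treated cells and -100% = media-only wells without cells; nearly all actives have a fitted effect of over 55% in size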
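Fibrosarcoma NT cells, 750 per well in 5% FBS RPMI, were exposed to compound for 48 hours. Viability: CellTiter-Glo luminescence.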
HT1080 IDH1KD tx = kills HT-1080 cells with IDH1 knockdown | HT-1080 IDH1 knockdown viability, ATP luminescence, 48 h | Potency, µM (top dose mostly 46.1 µM), inactives show at the top dose activity, negative = toxicity, hits mostly cytotoxic | hit rate 2% among 360,000;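 further: potency means the concentration at half of the fitted maximal effect; 0% = DMSO wells and -100% = cell-free medium wells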
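After a 2 h attachment period, IDH1KD HT-1080 cells took pin-transferred compound for 48 h at 37 °C; ATP-based luminescence after 10 min room-temperature reagent incubation reported viability.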
The depositor's hits bear a star; i = inactive; ? = inconclusive; . = no result given; [ ] = another dose, or the depositor's remark. Unless noted, the call rests on the fitted dose curve; in most records, active means well fitted curve in the direction sought with a large enough effect; inconclusive means small, poorly fitted or top-dose-only effect, or another doubt; inactive means no such curve, though single readings can be large; an effect the other way counts as inactive or inconclusive. Unless noted, on the % scale 0 is the no-effect control and ±100 the full control effect.

SMILES | TDP1 cell noCPT | IL-1B inflam inh | DT40 TDP1 CPT | HT1080-NT tox | HT1080 IDH1KD tx
COc1ccc(C2=NOC(C)(c3nnc(-c4ccc(Cl)cc4)o3)C2)cc1 (stereo unspecified) | -17.2% | 0.5 | -3.6% | -2.1% | 3.2%
CC(=O)N1CCC2(CCN(Cc3ccc(C#N)cc3)CC2)CC1 | 2.8% | . | 5.0% | . | .
Oc1ccc(C[C@H]2CN([C@@H](Cc3cccc(O)c3)CN3CCC[C@@H]3CN3C(=S)NC[C@@H]3Cc3ccccc3)C(=S)N2CC2CCCCC2)cc1 | 2.91µM* | -11.8 | 3.66µM* | 18.4µM* | 23.1µM*
COc1ccc(-c2cc(=Nc3ccc(C(=O)O)cc3)c3cc(C)ccc3o2)cc1 | -25.9% | -22.4 | -17.5% | -5.2% | -29.3%
O=C(NN(Cc1ccccc1)Cc1ccccc1)c1ccccc1 | ? | -26.9 | -7.9% | -20.0% | -14.7%
COc1ccc(C2=C(C)C(N3CCN(C(=O)c4ccco4)CC3)=NS2(=O)=O)cc1 | 16.6% | -1.6 | -1.4% | 0.5% | 5.7%
CCOc1ccc(-c2nnc3ccc(SCC(=O)Nc4nc5ccccc5s4)nn23)cc1 | 18.4µM* | 14.8 | ? | -1.9% | -5.4%
CCCCC1(Cc2ccc([N+](=O)[O-])cc2)C(=O)N(c2ccccc2)N(c2ccccc2)C1=O | ? | -57.9* | ? | -18.6% | ?
Cc1c(C(=O)NCCc2ccc(Cl)cc2)sc2nc3n(c(=O)c12)CCCC3 | 18.4µM* | . | ? | . | .
O=C(Nc1cccc(-c2cnc3ccccc3n2)c1)C1CC(=O)N(c2ccccc2)C1 (stereo unspecified) | 23.1µM* | i | 20.6µM* | -1.5% | 0.3%
CCCCN1C=CC(=C2C(=O)c3ccccc3C2=O)C=C1 | ? | -23.0 | ? | 16.4µM* | 23.1µM*
Cc1ccc(-n2cc(C(=O)c3cc(Cl)ccc3O)cc(C#N)c2=O)cc1 | 23.1µM* | 17.6 | 20.6µM* | -11.0% | -0.6%
Cn1c(=O)c2sccc2n(Cc2ccccc2)c1=O | -12.7% | 27.2 | -14.1% | -9.3% | 0.9%
Oc1c(/C=C/C=C/C=Nc2ccccc2)sc(=S)n1Cc1ccccc1 | 20.6µM* | 0.0 | ? | 9.4% | 9.9%
Oc1[nH]c2ccccc2c1N=Nc1nncc2ccccc12 | ? | 11.0 | ? | ? | ?
COc1ccccc1C(=O)Nc1cccc(NC(=O)c2ccccc2C)c1 | ? | -70.0* | ? | 7.7% | -12.2%
O=C(NCc1cccnc1)c1ccc2c(c1)N(Cc1ccccc1)CCS2 | ? | -21.3 | ? | -24.1% | -24.2%
COc1ccc2c(c1)c(=O)c(C(=O)c1ccc(C)cc1)cn2CC(=O)Nc1ccc(F)cc1 | 16.4µM* | -15.4 | ? | -24.7% | -24.4%
Cc1ccc(NC(=O)CSc2nc3nccnc3c(=O)n2CCc2c[nH]c3ccccc23)cc1C | 11.6µM* | . | 13µM* | . | .
CCN1CCN(C(=O)CCc2nc3ccccc3c(=O)[nH]2)CC1 | -4.4% | 34.9 | ? | -8.3% | 0.0%
CCOc1cc(NC(=O)c2ccccn2)c(OCC)cc1NC(=O)c1ccc(C)cc1 | 3.26µM* | 7.3 | 5.17µM* | -2.3% | 11.6%
COc1ccc(CNCc2ccc3c(c2)OCO3)c(OC)c1OC | ? | 3.8 | ? | -11.2% | -1.5%
Cc1nc2ccc(NS(=O)(=O)c3ccc(F)c(F)c3F)cc2s1 | ? | 47.2 | ? | 0.9% | -5.7%
COc1ccc(CC(CC(=O)O)C(=O)Nc2ccc(OC)cc2)cc1 (stereo unspecified) | -0.8% | 0.1 | -0.9% | 0.1% | -6.8%
CN(CCO)C(=O)c1cn(C2CCN(Cc3cccc4ccccc34)CC2)nn1 | -19.9% | . | -8.5% | . | .
SMILES | TDP1 cell noCPT | IL-1B inflam inh | DT40 TDP1 CPT | HT1080-NT tox | HT1080 IDH1KD tx
COc1cc(Nc2ccn3nc(-c4ccc(F)cc4)cc3n2)cc(OC)c1OC | ? | -68.5* | ? | -16.0% | 0.0%
CCC(C)(C)NC(=O)C(c1ccc(C)o1)N(Cc1ccc2c(c1)OCO2)C(=O)c1snc(C(N)=O)c1N (stereo unspecified) | -28.5% | 32.5 | -7.4% | 23.0% | ?
CCN(CC(=O)Nc1cc(Cl)ccc1C)C(=O)C1CCCCC1 | -1.4% | 11.3 | 3.6% | 3.1% | 13.9%
Cc1ccc(OCC(=O)Nc2cc3nn(-c4ccccc4)nc3cc2C)cc1 | -3.0% | . | -3.0% | . | .
CCCN1C(=O)C(Cc2nc3ccccc3c(=O)n2C)c2ccccc21 (stereo unspecified) | ? | 10.1 | ? | -0.8% | 4.5%
COc1cccc(N2CCN(C(=O)c3ccc(Cl)c(S(=O)(=O)N4CCCCCC4)c3)CC2)c1 | -19.2% | 15.9 | -8.4% | 6.6% | 1.8%
CCN1CCSc2ccc(C(=O)NCc3cccc(Br)c3)cc21 | ? | ? | ? | -2.4% | -4.0%
COc1cc(C=C2Cc3ccccc3C2=O)cc(OC)c1OC | 8.2µM* | 17.1 | 16.4µM* | -0.2% | -8.7%
CC(C)(O)C#Cc1ccc(CN2CCN(C3CCCCC3)C(CCO)C2)s1 (stereo unspecified) | -18.5% | 3.5 | -23.5% | 0.9% | 0.6%
CC(C)(C)C(C(=O)NC1CCCC1)N1CCN(c2ncccc2C#N)CC1 (stereo unspecified) | ? | 3.1 | 16.4µM* | 0.0% | 4.9%
COc1ccc(C(=O)NC(=S)Nc2ccc(CN3CCOCC3)cc2)cc1Br | 10.3µM* | -1.5 | ? | -8.2% | -1.8%
COc1cccc(CNc2nc(NC(C)C)nc3ccsc23)c1 | ? | -22.5 | 23.1µM* | ? | ?
CCc1ccc(C(=O)NNC(=O)CCC2CCCCC2)cc1 | 7.7% | 0.1 | 18.0% | 6.6% | 1.3%
COc1ccc(NC(=O)CSc2nnc3c(n2)[nH]c2ccc(S(=O)(=O)N(C)C)cc23)c(OC)c1 | ? | . | ? | 6.4% | 0.3%
COC(=O)c1ccc(-c2nc3ccc(C)cc3o2)cc1 | 8.2µM* | -15.7 | 10.3µM* | -9.5% | ?
CCSc1nnc(NC(=O)CSc2nccn2-c2cccc(C)c2)s1 | -4.8% | 3.4 | 1.0% | 3.4% | 2.9%
N#Cc1c(C#N)c(SSc2c(C#N)c(C#N)c(N)n2-c2ccccc2)n(-c2ccccc2)c1N | 4.61µM* | -2.4 | 4.61µM* | 12.4% | 6.1%
CN(c1ccccc1)S(=O)(=O)c1ccc(Cl)c(C(=O)Nc2ccc(-c3nc4ccccc4[nH]3)cc2)c1 | 18.4µM* | 10.9 | 18.4µM* | -21.7% | ?
C/C(=N\NC(=O)COc1ccc(C(C)(C)C)cc1)c1cc2ccccc2o1 | ? | -24.6 | -0.4% | -0.5% | -17.3%
CCOC(=O)c1ccc(-n2c(=O)[nH]c3ccccc3c2=O)cc1 | -13.9% | -60.4* | -14.2% | 20.1% | 11.2%
CCCc1nnc(SCC(=O)N2CCOCC2)n1C | 1.4% | -19.4 | 9.3% | 11.4% | 23.4%

Compound activity: PubChem BioAssay, National Center for Advancing Translational Sciences (NCATS)
